Measurements from PubChem BioAssay.
Where “and” joins values, the source holds several entries; their conditions need not be identical. Equal entries are not always repeated. Calls of active or inactive are those of the source. Rule as the data show it, unless noted: active = parasite load remaining mostly below about 12% (no sharp cut-off); inactive = mostly above about 10%.

Key:
[1] = P. berghei load reduction in hepatocytes – cell-based, HepG2, luciferase luminescence, HepG2 viability, primary screen (AID 624349);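 also: 100% = mean of DMSO negative control wells on the same plate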; settings: P. berghei liver stage in HepG2, luciferase luminescence, concentration not given here; parasite load remaining: stronger effect = lower value; viability: measured here: HepG2 viability without parasites
[2] = Wnt pathway potentiators raising nuclear beta-catenin – imaging, WNT3A-conditioned medium, mouse C2C12, NPC library, primary screen (AID 1117326; in the data active = nuclear beta-catenin stimulation mostly above about 4.2%, no sharp cut-off; inactive = mostly below about 10%; also: reference of the scale not given here); settings: stronger effect = higher value
[3] = stimulators of insulin release from INS-1E, primary screen, cell-based, 5 mM glucose, NPC library (AID 1117329;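 active = compound raises insulin release from rat beta cells at 5 mM glucose, no numeric limit stated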; also: reference of the scale not given here); settings: rat INS-1E insulin secretion, at 10 µM, stronger effect = higher value
[4] = growth inhibition of GSK3B-pretreated HCT116 cells – cell-based, CellTiter-Glo, 0.2 to 20 µM (AID 1117336;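 active = compounds lowering colon cancer cell viability after pretreatment blocking the GSK3B kinase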); settings: HCT116 viability after GSK3B inhibitor, at 20 µM, stronger effect = higher value
[5] = inhibition of endothelial tube formation, primary screen, imaging, VEGF stimulated, CD31 staining, tube area, NPC library (AID 1117340;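 active = compound that reduces growth-factor-driven endothelial tube area in a mixed cell culture, no cutoff stated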); settings: VEGF-stimulated ADSC/ECFC co-culture, at 10 µM, stronger effect = higher value
[6] = GLP1 release stimulators, primary, NCI-H716, NPC library (AID 1117341;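 active = compound raises GLP1 secretion from the human gut endocrine cells, with no numeric limit stated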; also: reference of the scale not given here); settings: NCI-H716 cells, at 10 µM, stronger effect = higher value
[7] = HCT116 colon cancer cell growth inhibition, primary screen, CellTiter-Glo luminescence, NPC library (AID 1117342;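 active = compounds that lower survival of HCT116 colon cancer cells in the luminescence readout, no numeric limit stated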); settings: at 20 µM (top of the series)
[8] = reduced SW480 viability measured with CellTiter-Glo, NPC library, primary (AID 1117343;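 active = compounds that lower viability of the colon cancer cells in the luminescence readout, with no numeric limit stated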); settings: CellTiter-Glo luminescence; at 20 µM (top of the series)
[9] = NPC library primary testing for decreased DLD-1 cell viability via CellTiter-Glo (AID 1117346;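 active = compounds that lower survival of DLD-1 colon cancer cells in the luminescence readout, no cutoff given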); settings: DLD-1 viability, CellTiter-Glo luminescence; at 20 µM (top of the series)
[10] = biological target: 6-phosphogluconate dehydrogenase, decarboxylating (Homo sapiens) (UniProt P52209); assay: inhibition of human phosphogluconate dehydrogenase – biochemical, recombinant enzyme, NADPH absorbance, primary screen (AID 1159550;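 active = at least 20% inhibition of 6-phosphogluconate dehydrogenase activity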); settings: recombinant 6PGD, NADPH absorbance 341 nm; at 10 µM; stronger effect = higher value
Chain of 6-phosphogluconate dehydrogenase, decarboxylating (Homo sapiens) (P52209 whole entry, looked up): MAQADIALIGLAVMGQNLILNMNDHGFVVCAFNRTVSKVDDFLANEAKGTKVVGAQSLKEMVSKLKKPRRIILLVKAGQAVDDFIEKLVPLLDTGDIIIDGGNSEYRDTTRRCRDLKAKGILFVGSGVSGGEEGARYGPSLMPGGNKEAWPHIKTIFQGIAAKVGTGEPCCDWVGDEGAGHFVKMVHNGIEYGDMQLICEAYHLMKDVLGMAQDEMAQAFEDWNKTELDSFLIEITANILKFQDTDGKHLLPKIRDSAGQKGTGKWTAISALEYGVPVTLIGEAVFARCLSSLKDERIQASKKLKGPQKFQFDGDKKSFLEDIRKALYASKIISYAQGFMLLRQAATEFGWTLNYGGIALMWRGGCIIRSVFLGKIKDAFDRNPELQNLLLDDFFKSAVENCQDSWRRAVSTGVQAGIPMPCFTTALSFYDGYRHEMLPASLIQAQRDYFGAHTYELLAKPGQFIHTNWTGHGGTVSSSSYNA

O=c1[nH]c(=O)n([C@H]2C[C@H](O)[C@@H](CO)O2)cc1F
75%: viability [1]
21.6%: nuclear beta-catenin stimulation ([2]; stimulation, at 2 µM)
inactive: parasite load remaining [1] 13.4% | nuclear beta-catenin stimulation ([2]; at 10 µM) 21% | insulin secretion stimulation [3] -1.2% | GLP1 secretion stimulation [6] 2.8% | inhibition [10] -7.05%
active: viability decrease [4] 94.2% | tube area decrease [5] 87.8% | inhibition of viability [7] 102% | viability decrease (inhibition) [8] 93.2% | viability decrease (inhibition) [9] 69.5%

Nc1ccc(S(N)(=O)=O)cc1
0.5%: nuclear beta-catenin stimulation ([2]; stimulation, at 2 µM)
101% and 73.5% and 90.2%: viability [1]
inactive: parasite load remaining [1] 105% and 77.1% and 50.7% | nuclear beta-catenin stimulation ([2]; at 10 µM) 0.6% | insulin secretion stimulation [3] -1.2% | viability decrease [4] 3.9% | tube area decrease [5] -8.1% | GLP1 secretion stimulation [6] 2.3% | inhibition of viability [7] -0.4% | viability decrease (inhibition) [8] 6.8% | viability decrease (inhibition) [9] 25.1% | inhibition [10] 7.71%

CC(=O)OCC1=C(C(=O)O)N2C(=O)[C@@H](NC(=O)CSc3ccncc3)[C@H]2SC1
1.1%: nuclear beta-catenin stimulation ([2]; stimulation, at 2 µM)
inactive: parasite load remaining [1] 79.7% and 64.8% | nuclear beta-catenin stimulation ([2]; at 10 µM) -0.8% | insulin secretion stimulation [3] 0.9% | viability decrease [4] 14.8% | tube area decrease [5] -9.7% | GLP1 secretion stimulation [6] -1.1% | inhibition of viability [7] 5.07% | viability decrease (inhibition) [8] 13.8% | viability decrease (inhibition) [9] -15.1% | inhibition [10] 3.03%
79.3% and 105%: viability [1]

NC(N)=N/N=C/c1c(Cl)cccc1Cl
-1.1%: nuclear beta-catenin stimulation ([2]; stimulation, at 2 µM)
inactive: parasite load remaining [1] 15.7% and 61% and 36.4% | nuclear beta-catenin stimulation ([2]; at 10 µM) -0.1% | insulin secretion stimulation [3] -0.5% | tube area decrease [5] 18.2% | GLP1 secretion stimulation [6] 2.1% | viability decrease (inhibition) [9] 45.4% | inhibition [10] 14%
active: viability decrease [4] 60% | inhibition of viability [7] 80.7% | viability decrease (inhibition) [8] 99.6%
48.5% and 89.8% and 102%: viability [1]

CC(C)(C)CC(C)(C)c1ccc(O)c(Cc2ccc(Cl)cc2Cl)c1
active: insulin secretion stimulation [3] 4.4% | viability decrease [4] 99.3% | tube area decrease [5] 108% | GLP1 secretion stimulation [6] 117% | inhibition of viability [7] 100% | viability decrease (inhibition) [8] 120% | viability decrease (inhibition) [9] 102%
inactive: parasite load remaining [1] 157% | nuclear beta-catenin stimulation ([2]; at 10 µM) 0.1% | inhibition [10] -15.2%
83.5%: viability [1]
6.3%: nuclear beta-catenin stimulation ([2]; stimulation, at 2 µM)

O=C(O)CCCCC1CCSS1 (centres undefined)
-0.2%: nuclear beta-catenin stimulation ([2]; stimulation, at 2 µM)
96.8%: viability [1]
inactive: parasite load remaining [1] 165% | nuclear beta-catenin stimulation ([2]; at 10 µM) 0% | insulin secretion stimulation [3] -1.9% | viability decrease [4] 3.2% | tube area decrease [5] 10.9% | GLP1 secretion stimulation [6] 0.5% | inhibition of viability [7] 14.7% | viability decrease (inhibition) [8] 29.9% | viability decrease (inhibition) [9] -0.7% | inhibition [10] 14.8%

CCCCCCc1ccc(O)cc1O
71.9% and 91.6%: viability [1]
active: viability decrease [4] 65.4% | viability decrease (inhibition) [8] 84.1% | viability decrease (inhibition) [9] 56.2%
2.1%: nuclear beta-catenin stimulation ([2]; stimulation, at 2 µM)
inactive: parasite load remaining [1] 87.3% and 55.4% | nuclear beta-catenin stimulation ([2]; at 10 µM) 7.5% | insulin secretion stimulation [3] 9.8% | tube area decrease [5] 30.7% | GLP1 secretion stimulation [6] 4.2% | inhibition of viability [7] 41.8% | inhibition [10] -8.5%

CC(=O)[C@@]1(O)CC[C@H]2[C@@H]3C[C@H](C)C4=CC(=O)C=C[C@]4(C)[C@@]3(F)[C@@H](O)C[C@@]21C
102%: viability [1]
inactive: parasite load remaining [1] 127% | nuclear beta-catenin stimulation ([2]; at 10 µM) 2.3% | insulin secretion stimulation [3] -1.1% | viability decrease [4] -45.9% | tube area decrease [5] -16% | GLP1 secretion stimulation [6] -0.3% | inhibition of viability [7] -1.33% | viability decrease (inhibition) [8] -18.3% | viability decrease (inhibition) [9] -7.2% | inhibition [10] 15.2%
0.2%: nuclear beta-catenin stimulation ([2]; stimulation, at 2 µM)

CC(C)(Oc1ccc(Cl)cc1)C(=O)O
2.1%: nuclear beta-catenin stimulation ([2]; stimulation, at 2 µM)
inactive: parasite load remaining [1] 91.8% and 94% | nuclear beta-catenin stimulation ([2]; at 10 µM) 1.8% | insulin secretion stimulation [3] -2.3% | viability decrease [4] -12.6% | tube area decrease [5] -2.8% | GLP1 secretion stimulation [6] 4.6% | inhibition of viability [7] 13.2% | viability decrease (inhibition) [8] 12.2% | viability decrease (inhibition) [9] -5.25% | inhibition [10] -17.2%
98.7% and 75.8%: viability [1]

NC(=O)c1ccc([N+](=O)[O-])cc1Cl
inactive: parasite load remaining [1] 63.8% and 35.2% | nuclear beta-catenin stimulation ([2]; at 10 µM) -0.6% | insulin secretion stimulation [3] -2.1% | viability decrease [4] -0.35% | tube area decrease [5] -35.4% | GLP1 secretion stimulation [6] 0% | inhibition of viability [7] 42.7% | viability decrease (inhibition) [8] 32.9% | viability decrease (inhibition) [9] 3.8% | inhibition [10] 10.9%
105% and 84.3%: viability [1]
0.9%: nuclear beta-catenin stimulation ([2]; stimulation, at 2 µM)

CC(C)NCC(O)c1ccc2ccccc2c1 (centres undefined)
-1.4%: nuclear beta-catenin stimulation ([2]; stimulation, at 2 µM)
inactive: parasite load remaining [1] 115% and 166% and 45.3% | nuclear beta-catenin stimulation ([2]; at 10 µM) 0.7% | insulin secretion stimulation [3] 9.8% | viability decrease [4] 6.6% | tube area decrease [5] -11.2% | GLP1 secretion stimulation [6] 1.5% | inhibition of viability [7] 26.4% | viability decrease (inhibition) [8] 20.9% | viability decrease (inhibition) [9] 19.4% | inhibition [10] 8.21%
75% and 89% and 106%: viability [1]

NC(=O)NC(=O)Cc1ccccc1
inactive: parasite load remaining [1] 87.8% and 56.5% | nuclear beta-catenin stimulation ([2]; at 10 µM) 0.2% | insulin secretion stimulation [3] 1.3% | viability decrease [4] -10.2% | tube area decrease [5] 2.3% | GLP1 secretion stimulation [6] -2.2% | inhibition of viability [7] -3.67% | viability decrease (inhibition) [8] 38.8% | viability decrease (inhibition) [9] -11.6% | inhibition [10] 7.97%
68% and 92%: viability [1]
-0.4%: nuclear beta-catenin stimulation ([2]; stimulation, at 2 µM)
